{"source": "PubChem BioAssay AID720542", "about": "(National Center for Advancing Translational Sciences (NCATS), 2013)", "note": "Out of some 360,000 compounds screened, about 740 (0.21%) were called active. Roughly 2% stayed inconclusive and do not appear here. The call rests on the fitted dose curve; in most records, active means well fitted inhibition curve with a large enough effect; inconclusive means small, poorly fitted or top-dose-only effect; inactive means no such curve, though single readings can be large or run the other way. What follows is part of a selection rich in actives, with near analogues and random picks from the rest. Potency means the concentration at half of the fitted maximal effect."}
{"tested_on": "Plasmodium falciparum AMA1 (3D7) - RON2 peptide interaction", "test": "qHTS for Inhibitors of AMA1-RON; Towards Development of Antimalarial Drug Lead: Primary Screen; further: nearly all actives have a fitted effect of over 45% in size;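 on activity change, negative = inhibition: 0% = vehicle wells and -100% = peptide control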", "conditions": "AlphaScreen AMA1-biotinylated RON2 peptide binding; series mostly up to 58.2 µM; activity change, negative = inhibition: at the top concentration", "text": "Plasmodium, the causative agent of malaria, is one of the world's deadliest parasitic diseases. Currently there is no vaccine available and there is widespread resistance to common anti-malarial drugs. This warrants novel, alternative approaches for developing improved therapy. During infection, one such essential interaction is between two parasite proteins, the apical membrane antigen1 (AMA1) that is translocated onto the merozoite surface and the rhoptry neck protein 2 (RON2), which is transferred to the red blood cells (RBC) membrane during invasion (Besteiro et.al., 2009). Recently, the Miller lab has shown that the interaction between AMA1 and RON2 is essential for junction formation of the parasite with the host cell (Srinivasan et.al., 2011). The binding of the RON2 peptide to the hydrophobic pocket in AMA triggers the formation of the moving junction which provides a firm anchor for the parasite to pull itself into the RBC using its actin-myosin motor; an irreversible step that commits the parasite for invasion. Only one AMA1 and RON2 genes exists in Plasmodium and there are no alternate pathways. Moreover, the region corresponding to RON2 peptide is conserved in all P. falciparum isolates for which sequences are available. The key residues in the AMA1 hydrophobic pocket that binds RON2 are also conserved and indicate a functional constraint governing this essential step in invasion since a short RON2 peptide (RON2L) corresponding to the binding region on AMA1 is sufficient to compete with the native RON2 protein and inhibits invasion (Tonkin et.al, 2011). Therefore, developing small molecule inhibitors of this interaction offers a promising target opening a new arena for anti-malarial therapeutics drug design.\nIn collaboration with the Miller lab, a quantitative High Throughput Screen using the AlphScreen technology was developed using a recombinant his-tagged AMA1 and a biotinylated RON2 peptide. This fluorescent screen was assayed against the NIH Molecular Libraries Small Molecule Repository (MLSMR). Inhibition of this protein-protein interaction is the desired outcome of this assay. However, due the limitations of this AlphaScreen assay, a large number of artifacts were observed. An AlphaScreen counterscreen was run to identify the true inhibitors, triage compound activity, and weed out false positives.\nNIH Chemical Genomics Center [NCGC]\nNIH Molecular Libraries Probe Centers Network [MLPCN]\nAssay Submitter (PI): Louis Miller, National Institute of Allergy and Infectious Disease (NIAID)\nTwo microliters of his-tagged AMA1 3D7 allele protein (final concentration 25 nM) was dispensed into a 1,536-well assay plate. Small molecules and positive control peptides were pin-transferred (23 nL or 46 nL) via Kalypsys pin-tool equipped with a 1,536-pin array, resulting in final compound and peptide concentration ranges of 91.5 nM - 57.2 µM, and 15.6 nM - 2.00 µM, respectively. Unlabeled RON2 peptide or R1 peptide ([…]) that specifically binds the 3D7 AMA1 was used as a positive control that inhibited the binding of RON2L to AMA1. After 15 minutes incubation, 1 uL of biotinylated RON2 peptide (final concentration 25 nM) or buffer were dispensed and the assay plate was incubated for an additional 30 minutes at room temperature and protected from light. This was followed by an addition of 1 uL mixture of donor and acceptor beads (10 ug/mL final concentrations for each). The plates were incubated for 30 min at room temperature and read using the EnVision(R) plate reader (PerkinElmer). Maximum inhibition response was normalized to the positive control signal while no inhibition response was normalized to the DMSO treated wells."}
{"smiles": "O=C1/C(=C\\c2cccnc2)CN(Cc2ccccc2)C/C1=C\\c1cccnc1", "activity change, negative = inhibition": "-12.8% (inactive)"}
{"smiles": "Cc1ccc(C2CC(c3cccc(Br)c3)n3nc(N)nc3N2)cc1", "note": "(configuration not stated)", "activity change, negative = inhibition": "-13% (inactive)"}
{"smiles": "CN(C)/C=C(/C(=O)c1ccc(F)cc1)S(=O)(=O)c1ccc(F)cc1", "activity change, negative = inhibition": "-2.22% (inactive)"}
{"smiles": "Cc1ccc(-c2nnn(CC(=O)N(CCO)C(C(=O)NC(C)(C)C)c3ccncc3)n2)cc1", "note": "(configuration not stated)", "activity change, negative = inhibition": "-5.68% (inactive)"}
{"smiles": "C=C1C2C[C@H](O)C(C)(C)[C@@]2(O)[C@H](O)C[C@]23C[C@@](C)(O)[C@H](CC[C@H]12)[C@H]3O", "note": "(some centres not stated)", "activity change, negative = inhibition": "6.34% (inactive)"}
{"smiles": "CCOc1cc(C(=O)N(Cc2ccccc2)c2ccc(C)cc2)ccc1OCC(=O)N1CCOCC1", "activity change, negative = inhibition": "6.38% (inactive)"}
{"smiles": "CC1(C)O[C@@H]2[C@H](O1)[C@@H](COS(=O)(=O)O)O[C@H]2n1ccc(=O)[nH]c1=O", "activity change, negative = inhibition": "0.295% (inactive)"}
{"smiles": "Cc1ccc(C(C(=O)NC2CCCCC2)N(C(=O)c2csnn2)C2CC2)o1", "note": "(configuration not stated)", "activity change, negative = inhibition": "-4.5% (inactive)"}
{"smiles": "COCCCNC(=O)c1c(F)c(F)c(F)c(F)c1F", "activity change, negative = inhibition": "2.58% (inactive)"}
{"smiles": "Cc1c(C)c2c(OCC(=O)N[C@@H](C(=O)O)c3ccccc3)cc3c(c2oc1=O)CCC(C)(C)O3", "activity change, negative = inhibition": "-12.5% (inactive)"}
{"smiles": "Nc1ccc2c(c1)C(=Cc1cccnc1)c1ccccc1-2", "Potency": "20 µM (active)"}
{"smiles": "COc1ccc(C(CNC(=O)c2ccc(OCc3cscn3)cc2)N2CCCC2)cc1", "note": "(configuration not stated)", "activity change, negative = inhibition": "-4.79% (inactive)"}
{"smiles": "CCOc1ccc(NC(=O)CN(C)C(=O)c2cccc(S(=O)(=O)N3CCCC3)c2)cc1OCC", "activity change, negative = inhibition": "5.03% (inactive)"}
{"smiles": "CN(C)c1ccc(Nc2c3c4c(cccc4n(C)c2=O)C(=O)c2ccccc2-3)cc1", "Potency": "4.47 µM (active)"}
{"smiles": "CCn1cc(/C=C2/SC(=S)NC2=O)c(C)n1", "activity change, negative = inhibition": "-5.21% (inactive)"}
{"smiles": "CC(C)NC(=S)NN=C1CCCCCCCCCCC1", "activity change, negative = inhibition": "25.2% (inactive)"}
{"smiles": "COc1cc(Cl)c(C)cc1NC(=O)CSc1nnc(CN2CCCC2)o1", "activity change, negative = inhibition": "75.1% (inactive)"}
{"smiles": "O=C(Nc1cccnc1Oc1ncnc2cc(Cl)ccc12)c1ccc(F)cc1", "activity change, negative = inhibition": "-12.6% (inactive)"}
{"smiles": "COc1ccc(CCNC(=O)C(=O)NCC2OCCN2S(=O)(=O)c2ccc(OC)c(C)c2)cc1", "note": "(configuration not stated)", "activity change, negative = inhibition": "9.2% (inactive)"}
{"smiles": "CCOC(=O)N1CCN(C(=O)COCc2cc(-c3ccc4c(c3)OCO4)on2)CC1", "activity change, negative = inhibition": "5.8% (inactive)"}
{"smiles": "N#Cc1cccc(CSc2nnc(CCCO)n2-c2ccccc2)c1", "activity change, negative = inhibition": "11.9% (inactive)"}
{"smiles": "CN(C)/C=C(/C(=O)c1ccc(Cl)c(Cl)c1)c1nnnn1-c1ccccc1", "activity change, negative = inhibition": "25.1% (inactive)"}
